A short description of test [1]: qHTS assay to identify small molecule agonists of the hypoxia (HIF-1) signaling pathway (AID 1224846; active = well fitted activation curve with a large enough effect in the signal ratio in the repeat runs, not every such curve was filed as active; the % refers to the signal ratio). The method, boiled down: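 Reporter induction in HRE-bla ME-180 cells is taken as agonism: cells sit 5 hrs after plating, receive compounds or DMSO only, incubate 17 hrs at 37C under 5% CO2, and are loaded with CCF4-AM for beta-lactamase FRET measurement.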
(qHTS replaces the single test concentration by a dilution series.)

A short description of test [2]: qHTS assay to identify small molecule agonists of H2AX - cell viability counter screen (AID 1224847; calls by dose curve;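 note: wild-type CHO-K1 cells; top concentration of the series differs between compounds; nearly all actives have a fitted effect of over 30% in size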). In outline:
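Cells plated first: CHO-K1, 1000 per well in 10% FBS medium, incubated overnight at 37C. Then 15-point compound titration added (final DMSO 0.76%) for 3 hr. Finally CellTiter-Glo added and luminescence read.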

The nature of test [3]: qHTS assay to identify small molecule antagonists of the estrogen related receptor (ERR) signaling pathway from Tox21 library (AID 1224848). Note: nearly all actives have a fitted effect of over 50% in size. In outline:
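Luciferase luminescence (ONE-Glo, 30 min room temperature) was the read-out. Cells of the NTP-supplied ERR line, 2,000 per well, were given 6 h at 37 C before compound addition in DMSO and 18 h exposure at 37 C.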

The nature of test [4]: qHTS assay to identify small molecule agonists of the estrogen related receptor (ERR) signaling pathway from Tox21 library (AID 1224849; calls by dose curve; note: nearly all actives have a fitted effect of over 15% in size). The following applies: ERR reporter cell line, ONE-Glo luciferase, 18 h; at 92.4 µM (top of the series) unless noted. In outline:
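Tox21 compounds tested for ERR agonism in an NTP reporter cell line: 18 h treatment at 37 C, then ONE-Glo luminescence.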

Test [5] can be described thus: qHTS RealTime-Glo MT Cell Viability Assay in HepG2 cells - 24 hour (AID 1224867). Note: nearly all actives have a fitted effect of over 50% in size. The method, boiled down:
(§1)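 qHTS, HepG2, 600 cells/well, RealTime-Glo (NanoLuc + prosubstrate) added with cells; 5 h preincubation; DMSO compound addition; 37 C; luminescence at 0/8/16/24/32/40 h.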

Test [6] in a line: qHTS RealTime-Glo MT Cell Viability Assay in HEK293 cells - 32 hour (AID 1224868). For activity change, negative = cytotoxic: top concentration of the series differs between compounds. Note: nearly all actives have a fitted effect of over 50% in size. Note: potency is the fitted concentration of half-maximal effect. In outline: (§2)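 Assay medium contained NanoLuc luciferase plus cell-permeant prosubstrate, added with HEK293 cells at 600 cells/well. After 5 h at 37 C/5% CO2 compounds were added; plates stayed at 37 C for 40 h with serial luminescence reads.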
Test [7] can be described thus: A CellTox Green Cytotoxicity Assay to monitor cytotoxicity in HEK293 cells - 0 hour (AID 1224869). Note: nearly all actives have a fitted effect of over 50% in size. Note: potency is the fitted concentration of half-maximal effect. In outline: (§3)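 Tox21 screen in HEK293: membrane-impermeant cyanine dye fluoresces on binding dead-cell DNA; compound pinned 5 h post-seeding, plates held at 37 C, signal read repeatedly through 40 h.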
A short description of test [8]: qHTS RealTime-Glo MT Cell Viability Assay in HepG2 cells - 40 hour (AID 1224870). Note: nearly all actives have a fitted effect of over 50% in size. The method, boiled down: (§4)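 Real-time viability: cells seeded at 600 per well together with NanoLuc and cell-permeant prosubstrate, compounds added after 5 h incubation. Luminescence tracked at 0, 8, 16, 24, 32 and 40 h of exposure.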
Test [9] can be described thus: A CellTox Green Cytotoxicity Assay to monitor cytotoxicity in HEK293 cells - 40 hour (AID 1224871). Note: nearly all actives have a fitted effect of over 45% in size. Note: potency is the fitted concentration of half-maximal effect. The method, boiled down:
as §3

Test [10] is described as follows: qHTS RealTime-Glo MT Cell Viability Assay in HEK293 cells - 16 hour (AID 1224872). For activity change, negative = cytotoxicity: top concentration of the series differs between compounds. Note: nearly all actives have a fitted effect of over 50% in size. Note: potency is the fitted concentration of half-maximal effect. The method, boiled down: as §2
Test [11] in a line: qHTS RealTime-Glo MT Cell Viability Assay in HepG2 cells - 8 hour (AID 1224873). Note: nearly all actives have a fitted effect of over 55% in size. In outline:
as §4

A short description of test [12]: A CellTox Green Cytotoxicity Assay to monitor cytotoxicity in HEK293 cells - 24 hour (AID 1224875). Note: nearly all actives have a fitted effect of over 45% in size. Note: potency is the fitted concentration of half-maximal effect. In outline:
as §3

Test [13] is described as follows: A CellTox Green Cytotoxicity Assay to monitor cytotoxicity in HepG2 cells - 16 hour (AID 1224876). Note: nearly all actives have a fitted effect of over 45% in size. Note: potency is the fitted concentration of half-maximal effect. The method, boiled down: (§5)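 Measurements at 0, 8, 16, 24, 32 and 40 h of treatment captured CellTox Green fluorescence in HepG2 cells that had been co-plated with reagent and preincubated 5 h at 37 C/5% CO2.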
Test [14] is described as follows: qHTS RealTime-Glo MT Cell Viability Assay in HepG2 cells - 32 hour (AID 1224877). Note: nearly all actives have a fitted effect of over 55% in size. The method, boiled down: as §1
Test [15] can be described thus: A CellTox Green Cytotoxicity Assay to monitor cytotoxicity in HepG2 cells - 24 hour (AID 1224878). Note: nearly all actives have a fitted effect of over 45% in size. Note: potency is the fitted concentration of half-maximal effect. In outline:
as §5

A short description of test [16]: qHTS RealTime-Glo MT Cell Viability Assay in HEK293 cells - 0 hour (AID 1224880). The method, boiled down: (§6)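 HEK293 + NanoLuc + prosubstrate, 600 cells/well; 5 h, 37 C/5% CO2; compound 23 nL in DMSO by pintool; 37 C; luminescence read at 0, 8, 16, 24, 32 and 40 h time points.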
A short description of test [17]: A CellTox Green Cytotoxicity Assay to monitor cytotoxicity in HEK293 cells - 32 hour (AID 1224881). Note: nearly all actives have a fitted effect of over 40% in size. In outline:
as §3

The nature of test [18]: A CellTox Green Cytotoxicity Assay to monitor cytotoxicity in HepG2 cells - 40 hour (AID 1224879). Note: nearly all actives have a fitted effect of over 40% in size. Note: potency is the fitted concentration of half-maximal effect. In outline:
as §5

Test [19] can be described thus: A CellTox Green Cytotoxicity Assay to monitor cytotoxicity in HepG2 cells - 0 hour (AID 1224882). Note: nearly all actives have a fitted effect of over 35% in size. Note: potency is the fitted concentration of half-maximal effect. In outline: as §5
Test [20] is described as follows: qHTS RealTime-Glo MT Cell Viability Assay in HEK293 cells - 40 hour (AID 1224874). Note: nearly all actives have a fitted effect of over 50% in size. Note: potency is the fitted concentration of half-maximal effect. The following applies: RealTime-Glo luminescence; max response: stronger effect = lower value. The method, boiled down:
as §6

Where “and” joins values, the source holds several entries; their conditions need not be identical. Identical values can stand only once. Results filed as inconclusive are left out. The source holds several records for some structures; these can differ, active in one and inactive in another. Calls of active or inactive are those of the source. Unless noted, calls come from the whole dose curve; as a rule, active = well fitted curve in the direction sought with a large enough effect in the repeat runs; inconclusive = weak or mixed curves; inactive = no such curve, though single readings can be large; an effect the other way counts as inactive or inconclusive.

The results in this text go back to PubChem BioAssay (Tox21).
% is set by controls: 0 for no effect and ±100 for the full control effect.

On to `CCS(=O)(=O)c1cccnc1S(=O)(=O)NC(=O)Nc1nc(OC)cc(OC)n1`, for which the molecule was called inactive in test [1]. For the same molecule, the Potency entry in test [2], in test [3], in test [5], in [6], in [7] and in [8] was “inactive” each time. In addition, the Potency entry in test [9], in [10], in test [11], in test [12], in [13] and in test [14] was “inactive” throughout. For the same molecule, the Potency result in [15], in [16] and in test [17] was “inactive” each time. Also, in test [4], the activity change, positive = activation was 6.39% (inactive).

Take `CS(=O)(=O)c1ccc(C(=O)C2C(=O)CCCC2=O)c([N+](=O)[O-])c1`: the outcome in [1] was inactive. Besides, the Potency result in test [2], in test [3], in test [5], in [8], in test [11] and in test [14] was “inactive” each time. The Potency result in [16] was “inactive”. In addition, the activity change, positive = activation in test [4] was -0.0686% (inactive). Also, the Potency is 44.4 µM (active) in test [7]; 44.4 µM (active) in test [9]; 12.5 µM (active) in test [10]; 44.4 µM (active) in test [12]; 44.4 µM (active) in test [13]; 39.6 µM (active) in test [15]. The Potency was 2.23 µM (active) in test [18] and 39.6 µM (active) in test [19].

`C[C@H]1O[C@@H](O[C@H]2[C@@H](O)C[C@H](O[C@H]3[C@@H](O)C[C@H](O[C@H]4CC[C@@]5(C)[C@H](CC[C@@H]6[C@@H]5CC[C@]5(C)[C@@H](C7=CC(=O)OC7)CC[C@]65O)C4)O[C@@H]3C)O[C@@H]2C)C[C@H](O)[C@@H]1O`: the result in test [1] was inactive. In addition, the Potency result in [2], in test [3], in [5], in test [7], in test [8] and in test [9] was “inactive” throughout. The Potency result in test [11], in [12], in test [13], in test [14], in test [15] and in [16] was “inactive” throughout. The Potency result in test [17] and in [19] was “inactive” each time. Also, in test [4], the activity change, positive = activation was -72.7% [at 42.5 µM] (inactive) and -65% [at 42.5 µM] (active). Further, the Potency is 31.1 nM (active) and 95.2 nM (active) in test [6]; 0.0952 µM (active) in test [10]; 31.1 nM (active) and 95.2 nM (active) in test [20].

Consider `Brc1c(Br)c(Br)c(Oc2c(Br)c(Br)c(Br)c(Br)c2Br)c(Br)c1Br`, for which the activation in test [1] was 0.0203% [at 15.8 µM] (inactive). Also, the activity change, negative = cytotoxicity is 2.26% [at 31.6 µM] (inactive) in test [2], -1.54% [at 15.8 µM] (inactive) in test [5], 3.04% [at 15.8 µM] (inactive) in test [10] and -0.353% [at 15.8 µM] (inactive) in test [16]. In test [3], the activity, negative = inhibition is 6.83% [at 19 µM] (inactive). Further, the activity change, positive = activation in [4] was 3.27% [at 19 µM] (inactive). The activity change, negative = cytotoxic in test [6] was 5.03% [at 15.8 µM] (inactive); in test [8], -6.21% [at 15.8 µM] (inactive); in test [14], -3.04% [at 15.8 µM] (inactive). Moreover, the cytotoxicity in test [7] was -1.03% [at 15.8 µM] (inactive); in test [15] it was -2.63% [at 15.8 µM] (inactive); in test [19], -0.0157% [at 15.8 µM] (inactive). Moreover, the cytotoxicity increase in test [9] is 1.02% [at 15.8 µM] (inactive); in [13], -3.41% [at 15.8 µM] (inactive); in test [18] it was 1.89% [at 15.8 µM] (inactive); in test [17], -3.94% [at 15.8 µM] (inactive). The viability change, negative = cytotoxic in test [11] was 5% [at 15.8 µM] (inactive). For the same molecule, the max response in [20] is 1.84% (inactive). The activity change in test [12] was -3.29% [at 15.8 µM, stronger effect = higher value] (inactive).

Take `CCOP(=S)(OCC)OC(Cl)C(Cl)(Cl)Cl` (stereo not drawn): the molecule was classed as inactive in test [1]. Moreover, the Potency entry in [2], in test [3], in test [5], in [6], in [8] and in [10] was “inactive” each time. The Potency entry in [11], in test [15], in [18], in test [16] and in [19] was “inactive” each time. The activity change, positive = activation in test [4] is 4.56% (inactive). Moreover, in [20], the max response is -10.7% (inactive).

Consider `CC(C)CC(C)N` (stereo not drawn), for which, in test [1], the outcome was inactive. Further, the Potency entry in test [2], in test [3], in test [5], in test [6], in test [7] and in [8] was “inactive” each time. Besides, the Potency entry in test [9], in [10], in [11], in [12], in test [13] and in [15] was “inactive” throughout. Moreover, the Potency entry in [18], in [16], in test [17] and in test [19] was “inactive” throughout. The activity change, positive = activation in [4] is 0.671% (inactive).

For the molecule `COC[C@H](C)N(C(=O)CCl)c1c(C)csc1C`, the outcome in [1] was inactive. The Potency entry in [2], in test [5], in [6], in [7], in [8] and in test [9] was “inactive” throughout. The Potency entry in [10], in test [11], in test [12], in test [13], in [14] and in test [15] was “inactive” each time. Also, the Potency entry in [18], in test [16] and in [17] was “inactive” throughout. The activity change, positive = activation in test [4] is 9.24% (inactive). Also, the max response in test [20] is 19.6% (inactive).
